Measured potencies and affinities stand elsewhere. Calls of active or inactive are those of the source.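 How the source made its calls: active means cell killing with a fitted half-effect concentration at or below twice the top valid dose; inconclusive means flat curve with 30 to 70 percent drop, or poor fit; inactive means the rest.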
Assay: viability loss in HEK293T kidney cells – cell-based, ATP luminescence, cherry-pick, set 6, cytotoxicity control, dose response (AID 1053126);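 further: 0% = neutral control wells and -100% = mitoxantrone 10 µM positive control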
Conditions: CellTiter-Glo ATP luminescence, 72 h; series mostly up to 26 µM; activity change, negative = cytotoxicity: at the top concentration

| SMILES | activity change, negative = cytotoxicity |
| --- | --- |
| Cc1cccn2c(=O)c3cc(C(=O)NCCN4CCOCC4)c(=N)n(CCc4ccccc4)c3nc12 | -20.7% (inactive) |
| CCCCN1C=C(C(=O)OC)C(c2ccccc2Cl)C(C(=O)OC)=C1 | -13.7% (inactive) |
| Cc1c(C(=O)NCc2ccc3c(c2)OCCO3)sc(=O)n1Cc1ccccc1F | -6.29% (inactive) |
| CC1CC(C)CN(CCCNC(=O)CCC(=O)N2CC(C)Oc3ccccc32)C1 (stereo not drawn) | 9.39% (inactive) |
| COc1ccc(C(=O)c2sc3nc(-c4ccc(OC)cc4)ccc3c2N)cc1 | 36.5% (inactive) |
| COc1ccc(C2C3=C(CCCC3=O)N(CC(=O)O)C3=C2C(=O)CCC3)cc1Cl | -6.96% (inactive) |
| O=[N+]([O-])c1cccc(Nc2c3ccccc3nc3ccccc23)c1 | -22% (inactive) |
| N#Cc1c(NCCCO)nc(NCc2ccccc2)c2c1CCN(Cc1ccccc1)C2 | -9.15% (inactive) |
| Fc1ccc(-c2nc3ccccn3c2NCc2ccc3c(c2)OCO3)cc1 | -10.2% (inactive) |
| Cn1cccc1/C=N/NC(=O)c1sc2cc(Cl)ccc2c1Cl | -10.6% (inactive) |
| C/C(=N\NC(=O)CC#N)c1cc2ccc(O)cc2oc1=O | 12.9% (inactive) |
| O=C(Cn1ccc([N+](=O)[O-])n1)N1CCCCCC1 | -8.62% (inactive) |
| O=C(Nc1ccc(-c2ccco2)cc1)C1CCCN(Cc2ccco2)C1 (stereo not drawn) | -13.4% (inactive) |
| O=C(NNc1c2ccccc2nc2ccccc12)c1ccc(O)cc1 | -17.1% (inactive) |
| O=C(NNc1cc(N2CCCC2)nc(N2CCCC2)n1)c1ccc([N+](=O)[O-])cc1 | -11.6% (inactive) |
| CC(=O)Oc1ccc2cc(-c3nc4ccccc4n3C)c(=O)oc2c1 | -5.92% (inactive) |
| Cc1c(Nc2c3ccccc3nc3ccccc23)c(=O)n(-c2ccccc2)n1C | -5.14% (inactive) |
| CCOc1ccc2nc(NCCNC(=O)CC)c(C#N)cc2c1 | -1.9% (inactive) |
| CCOC1=NN(c2ncc(C(F)(F)F)cc2Cl)C(=O)C1 | 15.9% (inactive) |

| SMILES | activity change, negative = cytotoxicity |
| --- | --- |
| CCOc1ccc2nc(NCCCNC(=O)c3cc(OC)c(OC)c(OC)c3)c(C#N)cc2c1 | -13.6% (inactive) |
| CCN(CC)CCN1C2=C(C(=O)CC(C)(C)C2)C(c2cccc(F)c2)C2=C1CC(C)(C)CC2=O | -0.832% (inactive) |
| CCCCn1nc(NC(=O)c2cccs2)c2cc3cc(OC)ccc3nc21 | -8% [at 12 µM] (inactive) |
| Cc1cc(C)nc(SCC(=O)Nc2ccc(S(=O)(=O)Nc3onc(C)c3C)cc2)n1 | -1.79% (inactive) |
| Cc1ccc(NC(=O)Nc2ccnc(-c3cccnc3)n2)cc1 | -11.9% (inactive) |
| Cc1ccc(S(=O)(=O)c2cc3c(=O)n4ccccc4nc3n(C)c2=N)cc1 | -8.9% (inactive) |
| COc1ccc(CCN=C(N)NS(=O)(=O)c2ccc(F)cc2)cc1 | -15.2% (inactive) |
| CCCCCCc1cc2cc(S(=O)(=O)c3ccc(C)cc3)c(=O)oc2cc1O | 59.9% (inactive) |
| O=C1c2ccccc2S(=O)(=O)c2cc(N3CCC(C(=O)N4CCCCC4)CC3)ccc21 | -19.3% (inactive) |
| N#Cc1ccc(OCC(=O)OCC(=O)N2CCc3ccccc32)cc1 | -5.79% (inactive) |
| Clc1cccc(CN2CCN(Cc3nc(CCc4ccccc4)no3)CC2)c1 | -15.3% (inactive) |
| Cc1ccc(C(=O)OCC(=O)Nc2c(C)nn(-c3ccccc3)c2C)c(O)c1 | 25.2% (inactive) |
| Nc1ccc2nc(-c3ccccc3)cnc2c1 | -5.63% (inactive) |
| CCc1nnc(NC(=O)c2ccc(-c3ccccc3F)o2)s1 | -0.088% (inactive) |
| O=C(c1ccc(F)cc1)C1CCN(C(=O)Nc2ccccc2Cl)CC1 | -6.61% (inactive) |
| COc1ccc(S(=O)(=O)Cc2ccc(C(=O)N3CCN(Cc4ccccc4)CC3)o2)cc1 | 43.5% (inactive) |
| COc1ccccc1OCc1ccc(C(=O)N(C)c2ccccc2)o1 | 23.6% (inactive) |
| Cc1noc(C)c1S(=O)(=O)N(CC(=O)N1CCCCCC1)c1ccc(C(C)C)cc1 | -16.6% (inactive) |
| Cc1cc(-c2nc3cccnc3s2)ccc1NS(=O)(=O)c1cccs1 | 2.17% (inactive) |

Source: PubChem BioAssay AID1053126 (Broad Institute, 2014)
